One may read the viability as a read-out of living cells in per cent, often relative to untreated cells. The inhibition is how much of the control response was suppressed.

Where “and” joins values, the source holds several entries; their conditions need not be identical. Equal entries are not always repeated. Calls of active or inactive are those of the source.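 The calls were made as follows, unless noted: active = z-score of at least 1.8 in each of two replicates, scored against plate mean and spread of sample wells; inactive = the rest.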

The nature of assay [1]: P. berghei load reduction in hepatocytes – cell-based, HepG2, luciferase luminescence, HepG2 viability, primary screen (AID 624349; in the data active = parasite load remaining mostly below about 12%, no sharp cut-off; inactive = mostly above about 10%;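 also: 100% = mean of DMSO negative control wells on the same plate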). As to conditions: P. berghei liver stage in HepG2, luciferase luminescence, concentration not given here; parasite load remaining: stronger effect = lower value; viability: measured here: HepG2 viability without parasites.
The nature of assay [2]: Wnt pathway potentiators raising nuclear beta-catenin – imaging, WNT3A-conditioned medium, mouse C2C12, NPC library, primary screen (AID 1117326; in the data active = nuclear beta-catenin stimulation mostly above about 4.2%, no sharp cut-off; inactive = mostly below about 10%). The conditions noted are these: stronger effect = higher value.
The nature of assay [3]: stimulators of insulin release from INS-1E, primary screen, cell-based, 5 mM glucose, NPC library (AID 1117329;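 active = compound raises insulin release from rat beta cells at 5 mM glucose, no numeric limit stated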). The conditions noted are these: rat INS-1E insulin secretion, at 10 µM, stronger effect = higher value.
Assay [4] is described as follows: growth inhibition of GSK3B-pretreated HCT116 cells – cell-based, CellTiter-Glo, 0.2 to 20 µM (AID 1117336;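 active = compounds lowering colon cancer cell viability after pretreatment blocking the GSK3B kinase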). The conditions noted are these: HCT116 viability after GSK3B inhibitor, at 20 µM, stronger effect = higher value.
The nature of assay [5]: inhibition of endothelial tube formation, primary screen, imaging, VEGF stimulated, CD31 staining, tube area, NPC library (AID 1117340;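 active = compound that reduces growth-factor-driven endothelial tube area in a mixed cell culture, no cutoff stated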). As to conditions: VEGF-stimulated ADSC/ECFC co-culture, at 10 µM, stronger effect = higher value.
The nature of assay [6]: GLP1 release stimulators, primary, NCI-H716, NPC library (AID 1117341;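 active = compound raises GLP1 secretion from the human gut endocrine cells, with no numeric limit stated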). As to conditions: NCI-H716 cells, at 10 µM, stronger effect = higher value.
Assay [7] can be described thus: HCT116 colon cancer cell growth inhibition, primary screen, CellTiter-Glo luminescence, NPC library (AID 1117342;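 active = compounds that lower survival of HCT116 colon cancer cells in the luminescence readout, no numeric limit stated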). The conditions noted are these: at 20 µM (top of the series).
Assay [8] in a line: reduced SW480 viability measured with CellTiter-Glo, NPC library, primary (AID 1117343;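 active = compounds that lower viability of the colon cancer cells in the luminescence readout, with no numeric limit stated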). The conditions noted are these: CellTiter-Glo luminescence; at 20 µM (top of the series).
A short description of assay [9]: NPC library primary testing for decreased DLD-1 cell viability via CellTiter-Glo (AID 1117346;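 active = compounds that lower survival of DLD-1 colon cancer cells in the luminescence readout, no cutoff given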). As to conditions: DLD-1 viability, CellTiter-Glo luminescence; at 20 µM (top of the series). In general terms: In ATP-based viability assays light output follows the ATP content of the culture.
Assay [10] deals with 6-phosphogluconate dehydrogenase, decarboxylating (Homo sapiens) (UniProt P52209). The assay can be described thus: inhibition of human phosphogluconate dehydrogenase – biochemical, recombinant enzyme, NADPH absorbance, primary screen (AID 1159550;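 active = at least 20% inhibition of 6-phosphogluconate dehydrogenase activity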). The conditions noted are these: recombinant 6PGD, NADPH absorbance 341 nm; at 10 µM; stronger effect = higher value.
Chain of 6-phosphogluconate dehydrogenase, decarboxylating (Homo sapiens) (P52209 whole entry, looked up): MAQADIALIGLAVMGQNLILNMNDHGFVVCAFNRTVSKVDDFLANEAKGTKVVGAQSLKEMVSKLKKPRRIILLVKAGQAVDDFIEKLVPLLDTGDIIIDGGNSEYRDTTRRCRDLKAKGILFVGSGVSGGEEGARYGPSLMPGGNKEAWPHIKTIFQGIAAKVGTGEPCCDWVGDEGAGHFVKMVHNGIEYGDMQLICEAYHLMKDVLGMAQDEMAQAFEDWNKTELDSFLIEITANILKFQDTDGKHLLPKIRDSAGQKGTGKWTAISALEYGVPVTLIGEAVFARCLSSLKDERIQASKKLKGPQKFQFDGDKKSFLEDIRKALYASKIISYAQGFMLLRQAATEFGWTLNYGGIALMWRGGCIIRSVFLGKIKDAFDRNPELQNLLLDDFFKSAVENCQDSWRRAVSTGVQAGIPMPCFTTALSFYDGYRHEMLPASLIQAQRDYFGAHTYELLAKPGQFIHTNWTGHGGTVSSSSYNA
Assay [11] can be described thus: EMT-state selective cytotoxicity in co-culture – imaging, PC-3E GFP, TEM4-18 mCherry, primary screen (AID 1345086;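 active = compounds killing one labelled cell type while sparing the other, by normalised counts and ratio limits, not self-fluorescent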;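 as to all read-outs here: cells exposed to compound for 72 h before imaging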;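 as to red/green cell ratio (normalised): normalised mesenchymal count divided by normalised epithelial count so high means epithelial killing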). As to conditions: PC-3E GFP / TEM4-18 mCherry co-culture, imaging cell counts, at 1 µM; for red/green cell ratio (normalised): actives lie on both sides.
In assay [12] the test system is Aerobactin synthetase IucA (Klebsiella pneumoniae hvKP1). As to the kind of experiment: IucA enzyme inhibition, primary screen, biochemical, Spectrum library (AID 1346200; call rule not given here;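 also: 100% = wells without compound and 0% = wells lacking enzyme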). The conditions noted are these: malachite green pyrophosphate, A620, at 8 µM, stronger effect = lower value.
Assay [13] can be described thus: viability loss with induced miR-34 in A549 – imaging, A549 dox-inducible miR-34, nuclei and caspase counts, primary screen (AID 1347080;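 active = compounds whose cell count with miR-34 switched on is under 0.7 times the count with it off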). The conditions noted are these: A549 miR-34 inducible, Hoechst nuclei count, 48 h.
A short description of assay [14]: MELAS cybrid and Rieske KO viability enhancers – cell-based, MELAS cybrids, Rieske KO mouse fibroblasts, CellTiter-Glo, primary screen (AID 1508586;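 active = mean z-score across replicates of 1.96 or higher in either the MELAS or the Rieske mutant cell line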;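 also: z relative to plate mean and SD of compound and empty wells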). As to conditions: low glucose.
The target of assay [15] is NAD(+) hydrolase SARM1 (Homo sapiens) (UniProt Q6SZW1). The assay can be described thus: blocking NAD cleavage by SARM1 SAM-TIR – cell lysate, NAD-Glo luminescence (AID 1508614;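 active = compound whose remaining NAD level is above about 45 nM, limit read from the data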;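 also: higher remaining NAD means stronger inhibition of SARM1 NADase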). The conditions noted are these: SAM-TIR HEK293T lysate NADase, at 1 µM, stronger effect = higher value.
Chain of NAD(+) hydrolase SARM1 (Homo sapiens) (Q6SZW1 whole entry, looked up, the tested form may be a part): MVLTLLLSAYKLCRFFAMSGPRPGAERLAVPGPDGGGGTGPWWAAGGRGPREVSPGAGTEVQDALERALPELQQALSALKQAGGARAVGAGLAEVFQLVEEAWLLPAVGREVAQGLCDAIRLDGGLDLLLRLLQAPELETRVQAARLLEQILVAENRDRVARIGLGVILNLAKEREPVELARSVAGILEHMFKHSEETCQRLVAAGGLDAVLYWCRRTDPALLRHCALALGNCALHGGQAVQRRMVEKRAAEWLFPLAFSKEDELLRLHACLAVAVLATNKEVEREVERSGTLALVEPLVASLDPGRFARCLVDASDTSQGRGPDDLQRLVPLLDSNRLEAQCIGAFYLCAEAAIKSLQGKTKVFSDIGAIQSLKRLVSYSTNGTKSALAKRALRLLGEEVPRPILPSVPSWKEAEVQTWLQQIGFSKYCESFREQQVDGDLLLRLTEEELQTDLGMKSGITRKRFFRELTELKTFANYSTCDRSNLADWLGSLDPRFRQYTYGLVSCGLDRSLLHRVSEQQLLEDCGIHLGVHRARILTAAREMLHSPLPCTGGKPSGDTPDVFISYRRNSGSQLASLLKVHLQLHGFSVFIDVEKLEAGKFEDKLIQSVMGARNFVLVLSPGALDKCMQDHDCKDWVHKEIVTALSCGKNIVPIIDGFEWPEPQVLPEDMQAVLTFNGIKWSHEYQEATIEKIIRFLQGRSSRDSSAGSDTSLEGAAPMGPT
For assay [16], the target named is Mitogen-activated protein kinase 7 (Homo sapiens) (UniProt Q13164). The assay can be described thus: Gal4-ERK5 driven luciferase induction – cell-based, HTS, primary screen (AID 1508626;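 active = luciferase signal above three times the same-plate solvent-only control wells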;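 also: luciferase driven by Gal4-ERK5 fusion binding five Gal4 sites before minimal TATA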). As to conditions: HeLa Gal4-ERK5 transactivation, 18 h, at 5 µM, stronger effect = higher value.
Chain of Mitogen-activated protein kinase 7 (Homo sapiens) (Q13164 whole entry, looked up, the tested form may be a part): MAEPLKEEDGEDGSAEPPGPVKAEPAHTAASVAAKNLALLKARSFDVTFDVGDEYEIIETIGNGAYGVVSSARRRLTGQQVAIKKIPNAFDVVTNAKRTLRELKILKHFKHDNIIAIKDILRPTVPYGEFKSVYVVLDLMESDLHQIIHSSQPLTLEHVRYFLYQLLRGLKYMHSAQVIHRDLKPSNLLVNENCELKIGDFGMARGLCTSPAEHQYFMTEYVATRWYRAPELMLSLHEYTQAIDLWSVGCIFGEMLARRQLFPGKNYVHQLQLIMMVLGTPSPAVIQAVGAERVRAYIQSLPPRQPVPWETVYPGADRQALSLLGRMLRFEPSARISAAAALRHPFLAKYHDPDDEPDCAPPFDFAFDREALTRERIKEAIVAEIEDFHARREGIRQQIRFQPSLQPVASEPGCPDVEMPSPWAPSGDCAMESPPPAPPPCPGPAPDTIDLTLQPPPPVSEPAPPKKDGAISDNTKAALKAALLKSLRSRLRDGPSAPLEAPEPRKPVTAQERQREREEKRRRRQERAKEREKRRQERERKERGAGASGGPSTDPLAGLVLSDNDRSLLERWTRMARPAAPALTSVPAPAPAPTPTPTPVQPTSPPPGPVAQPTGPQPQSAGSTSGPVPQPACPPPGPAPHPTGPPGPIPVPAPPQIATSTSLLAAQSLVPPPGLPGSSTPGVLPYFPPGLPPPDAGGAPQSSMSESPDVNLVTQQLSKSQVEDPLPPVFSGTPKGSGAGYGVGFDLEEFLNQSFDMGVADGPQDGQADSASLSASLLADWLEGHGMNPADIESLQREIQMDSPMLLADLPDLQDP
Assay [17] is described as follows: galactose survival enhancers in mitochondrial complex I cybrids – cell-based, galactose medium, ATP luminescence, primary screen (AID 1645843).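 Also: positive z means more ATP and so rescue of galactose-driven cybrid death.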 The conditions noted are these: complex I mutant cybrid cells, 72 h, stronger effect = higher value.
The nature of assay [18]: yeast 75Q aggregation reduction – 75Q-TubU reporter (AID 1593). The conditions noted are these: Yeast 75Q polyglutamine aggregation reporter.
Assay [19] can be described thus: blockers of cytochrome c efflux from mitochondria – biochemical, purified mitochondria (AID 1603).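 Also: mouse liver mitochondria challenged with calcium chloride; signal normalized to the plate average as 100%.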 As to conditions: stronger effect = lower value.
Assay [20] can be described thus: polyglutamine aggregate formation blockers (AID 1604). As to conditions: polyglutamine-induced protein aggregation inhibition assay; stronger effect = higher value; tested at 2.5 µM.
[21] abbreviates: measured here: epithelial PC-3E GFP cell survival.
The mark [22] stands for this setting: measured here: mesenchymal TEM4-18 mCherry cell survival.
The mark [23] stands for this setting: measured here: relative caspase fold change +Dox/-Dox.
Where [24] appears, read: measured here: total cells with miR-34 induction, stronger effect = lower value.
Where [25] appears, read: measured here: total cells without miR-34 induction.
[26] abbreviates: MELAS cybrid survival, CellTiter-Glo 48 h, stronger effect = higher value.
The mark [27] stands for this setting: Rieske KO mouse fibroblast survival, CellTiter-Glo 72 h.

As for `CCC1(C2=NCCN2)Cc2ccccc2O1` (centres undefined), in [1], the parasite load remaining is 40% (inactive). In addition, the viability in assay [1] was 95.5%. For the same molecule, the nuclear beta-catenin stimulation was 1.3% (inactive) in [2] (at 10 µM) and -0.1% in assay [2] (stimulation, at 2 µM). For the same molecule, the insulin secretion stimulation in assay [3] was 3% (inactive). Also, the viability decrease in [4] is -18.3% (inactive). Moreover, in assay [5], the tube area decrease is 6.6% (inactive). The GLP1 secretion stimulation in assay [6] was 2.2% (inactive). Also, the inhibition of viability in [7] was 3.97% (inactive). Further, the viability decrease (inhibition) in assay [8] was 3% (inactive); in assay [9], 0.7% (inactive). Besides, in assay [10], the inhibition was 2.64% (inactive). Also, in assay [11] (counts scaled to control wells, 1 = unselective), the red/green cell ratio (normalised) was 0.88 (inactive). Besides, the normalised cell number turned out to be 1.21 in assay [11] (setting [21]) and 1.07 in [11] (setting [22]). In assay [12], the activity remaining was 92.2% (inactive). Besides, the fold change in [13] (stronger effect = lower value) was 0.923 (inactive) and 0.953 (inactive) and 0.905 (inactive); in [13] (setting [23]) it was 1.9 and 0.731 and 1.02. For the same molecule, the cell count was 9860 and 8980 and 10100 in assay [13] (setting [24]); 10700 and 9420 and 11200 in assay [13] (setting [25]). For the same molecule, the z-score was -0.478 (inactive) in assay [14] (setting [26]); -0.349 in [14] (setting [27]); 0.21 (inactive) and 0.18 (inactive) and 0.695 (inactive) in [17]. For the same molecule, the remaining NAD in assay [15] is 10 nM (inactive). In [16], the luciferase signal is 140 AU (inactive).

As to `c1ccc2nc(N3CCNCC3)ccc2c1`, the score in assay [18] worked out at 1.22. The cytochrome c release ratio in assay [19] was 0.9. For the same molecule, in assay [20], the inhibition of aggregation worked out at 63.9%. The parasite load remaining in [1] is 73.5% (inactive) and 55.7% (inactive) and 53.7% (inactive). The viability in [1] is 107% and 72.2% and 102%. The nuclear beta-catenin stimulation in [2] (at 10 µM) is 0.1% (inactive); in [2] (stimulation, at 2 µM), -1.9%. In addition, the insulin secretion stimulation in assay [3] was 4% (inactive). Further, in [4], the viability decrease is 41.7% (inactive). Further, the tube area decrease in assay [5] is -4.1% (inactive). For the same molecule, the GLP1 secretion stimulation in assay [6] was 3.6% (inactive). Further, the inhibition of viability in assay [7] is 56.9% (active). For the same molecule, the values for the viability decrease (inhibition) in assay [8] and in [9] were 54.9% (active) and 25% (inactive), respectively. Moreover, the inhibition in assay [10] is 9.28% (inactive). Besides, in assay [11], the red/green cell ratio (normalised) is 1.18 (inactive). Further, the normalised cell number stood at 1.13 in assay [11] (setting [21]) and 1.34 in [11] (setting [22]). Also, the activity remaining in [12] is 124% (inactive). For the same molecule, the fold change in assay [13] (stronger effect = lower value) was 0.855 (inactive) and 0.953 (inactive) and 0.849 (inactive); in [13] (setting [23]), 1.3 and 0.736 and 5.89. For the same molecule, the cell count in [13] (setting [24]) is 9120 and 9090 and 11300; in assay [13] (setting [25]), 10700 and 9530 and 13400. In addition, the z-score in assay [14] (setting [26]) is 0.387 (inactive); in [14] (setting [27]), 0.0895; in assay [17], -0.47 (inactive). Further, in [15], the remaining NAD was 10 nM (inactive). In assay [16], the luciferase signal is 28 AU (inactive).

Regarding `C1CN(P2(N3CC3)=NP(N3CC3)(N3CC3)=NP(N3CC3)(N3CC3)=N2)CCO1` (centres undefined), the nuclear beta-catenin stimulation in assay [2] (at 10 µM) was -0.2% (inactive); in [2] (stimulation, at 2 µM), 0.7%. Besides, the insulin secretion stimulation in [3] was 2.5% (inactive). Besides, the viability decrease in assay [4] was 8.1% (inactive). The tube area decrease in assay [5] was 86.7% (active). Further, in assay [6], the GLP1 secretion stimulation is -5.1% (inactive). For the same molecule, the inhibition of viability in assay [7] was 30.4% (inactive). Also, the viability decrease (inhibition) in [8] was 17.7% (active); in assay [9], 5.5% (inactive).

In assay [18], `CC(C)N(CCC(C(N)=O)(c1ccccc1)c1ccccn1)C(C)C` (centres undefined) displayed a score of 1.39. In addition, the cytochrome c release ratio in assay [19] is 1.18. In assay [20], this molecule had an inhibition of aggregation of 70.4%. Besides, the nuclear beta-catenin stimulation in assay [2] (at 10 µM) was 0.5% (inactive); in [2] (stimulation, at 2 µM) it was 1.2%. For the same molecule, in assay [3], the insulin secretion stimulation was 0.8% (inactive). For the same molecule, in [4], the viability decrease was -17.4% (inactive). In addition, the tube area decrease in assay [5] is 15.3% (inactive). In addition, the GLP1 secretion stimulation in [6] was -2.8% (inactive). Moreover, in assay [7], the inhibition of viability is -3.87% (inactive). Further, the viability decrease (inhibition) is 18.8% (inactive) in [8] and -13.7% (inactive) in [9]. Further, the inhibition in [10] was 5.28% (inactive). Besides, in [11], the red/green cell ratio (normalised) was 1.1 (inactive). Moreover, the figures for the normalised cell number in assay [11] (setting [21]) and in assay [11] (setting [22]) were 1.22 and 1.34, respectively. In addition, the activity remaining in assay [12] is 102% (inactive). The z-score is -0.238 (inactive) and 0.483 (inactive) in assay [14] (setting [26]); -0.211 and 0.374 in assay [14] (setting [27]); 0.14 (inactive) and 0.36 (inactive) and 1.19 (inactive) in assay [17]. The remaining NAD in assay [15] was 10 nM (inactive). Besides, the luciferase signal in [16] was 32 AU (inactive).

The values are drawn from PubChem BioAssay.
